Some of the results follow. No count for the full screen is at hand.
Molecular target: furin, P09958
Assay: furin cleavage Z-score vs untreated control; higher = more cleavage, active = 3.5 or more, inactive = 1 or less, 8 variable residues between constant flanks
How it was run: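 Cleavage by purified furin was measured on 8-mer peptides fused to a cDNA oligonucleotide and held on magnetic beads by their N-terminus. Reactions (0.01 ml, 1:10 enzyme:substrate) ran 7.5, 15 or 30 min in 50 mM HEPES pH 7.5 with CaCl2 and NaCl. Released DNA was adapter-tagged by PCR and sequenced, with read counts giving abundance. Log counts versus furin-free reactions were lowess-adjusted and scaled by median absolute deviation to give the cleavage Z-score.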

Chain of furin, P09958 (P09958 whole entry): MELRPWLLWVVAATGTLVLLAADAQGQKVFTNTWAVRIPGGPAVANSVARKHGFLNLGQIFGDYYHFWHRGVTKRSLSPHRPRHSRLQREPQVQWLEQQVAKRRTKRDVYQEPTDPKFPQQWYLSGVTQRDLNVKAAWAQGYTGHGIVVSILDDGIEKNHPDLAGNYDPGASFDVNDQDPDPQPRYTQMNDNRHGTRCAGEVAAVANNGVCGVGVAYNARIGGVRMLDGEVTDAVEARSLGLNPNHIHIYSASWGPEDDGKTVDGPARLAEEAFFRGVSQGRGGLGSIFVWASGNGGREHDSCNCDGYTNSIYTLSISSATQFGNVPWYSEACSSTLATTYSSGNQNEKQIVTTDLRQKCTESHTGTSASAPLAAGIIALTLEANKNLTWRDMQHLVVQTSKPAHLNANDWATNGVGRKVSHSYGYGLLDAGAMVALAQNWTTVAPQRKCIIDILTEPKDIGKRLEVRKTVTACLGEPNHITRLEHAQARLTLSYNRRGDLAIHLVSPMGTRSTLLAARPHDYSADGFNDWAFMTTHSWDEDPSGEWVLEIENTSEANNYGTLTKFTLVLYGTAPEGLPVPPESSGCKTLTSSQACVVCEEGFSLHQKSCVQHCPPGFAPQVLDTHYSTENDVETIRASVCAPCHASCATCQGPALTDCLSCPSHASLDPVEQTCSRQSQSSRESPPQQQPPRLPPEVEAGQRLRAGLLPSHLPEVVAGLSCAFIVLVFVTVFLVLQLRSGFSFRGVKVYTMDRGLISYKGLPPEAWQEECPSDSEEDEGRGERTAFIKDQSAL

| Sequence | furin cleavage Z-score (7.5 min) | furin cleavage Z-score (15 min) | furin cleavage Z-score (30 min) |
| --- | --- | --- | --- |
| CATWAQPGYPAGNASASA [HC198] | -0.244 (inactive) | 0.873 (inactive) | -0.438 (inactive) |
| CAWWARSVGGAGNASASA [FS-2116] | 0.297 (inactive) | 0.813 (inactive) | 1.73 |
| CARNKRFYGGAGNASASA [FS-1910] | 0.307 (inactive) | 0.312 (inactive) | 2.91 |
| CARNKRPTFLAGNASASA [FS-3008] | -0.0512 (inactive) | 0.819 (inactive) | -0.221 (inactive) |
| CAEVVTSTMVAGNASASA [HC2226] | 1.1 | 0.363 (inactive) | 1.25 |
| CARNKKSIAVAGNASASA [FS-2434] | -0.82 (inactive) | 0.605 (inactive) | 1.7 |
| CAFRKRSHSKAGNASASA [FS-2120] | -0.356 (inactive) | -1.2 (inactive) | -1.04 (inactive) |
| CARNKRSKSNAGNASASA [FS-2729] | 7.79 (active) | 9.35 (active) | 7.37 (active) |
| CARNKRSTQIAGNASASA [FS-1911] | 10.5 (active) | 12.3 (active) | 10.9 (active) |
| CARNKKQNSQAGNASASA [FS-2282] | 1.09 | -0.5 (inactive) | -0.768 (inactive) |
| CARNKRDTMVAGNASASA [FS-1862] | 12.3 (active) | 13.2 (active) | 10.9 (active) |
| CARNKRSHSGAGNASASA [FS-1758] | 5.74 (active) | 8.23 (active) | 6.55 (active) |
| CARNKKSKMDAGNASASA [FS-2497] | -0.56 (inactive) | -0.669 (inactive) | -0.939 (inactive) |
| CAVFCCSMSYAGNASASA [HC2007] | -1.31 (inactive) | -1.48 (inactive) | -0.762 (inactive) |
| CAPTPCSGSWAGNASASA [HC1839] | -0.934 (inactive) | -0.739 (inactive) | -1.08 (inactive) |
| CACRPLTDFDAGNASASA [HC390] | -1.1 (inactive) | 0.259 (inactive) | -1.94 (inactive) |
| CANVPCHRPSAGNASASA [HC2321] | 0.0675 (inactive) | 0.859 (inactive) | 1.03 |
| CALNTGWLAGAGNASASA [HC377] | -0.173 (inactive) | -0.464 (inactive) | 0.636 (inactive) |
| CASTPCSAKLAGNASASA [HC2554] | 0.275 (inactive) | 1.72 | 1.78 |
| CANAASLAGTAGNASASA [HC538] | 0.915 (inactive) | 0.0856 (inactive) | 0.369 (inactive) |
| CAVIVGRVVLAGNASASA [HC1001] | -0.946 (inactive) | -1.25 (inactive) | -0.791 (inactive) |
| CALRRRCQRDAGNASASA [FS-459] | 9.61 (active) | 9.12 (active) | 7.39 (active) |

| Sequence | furin cleavage Z-score (7.5 min) | furin cleavage Z-score (15 min) | furin cleavage Z-score (30 min) |
| --- | --- | --- | --- |
| CATKRRNQRDAGNASASA [FS-509] | 9.77 (active) | 11 (active) | 8.15 (active) |
| CALRRVLRRDAGNASASA [FS-56] | 4.93 (active) | 4.47 (active) | 5.29 (active) |
| CALRRRGPGKAGNASASA [FS-2124] | -0.105 (inactive) | -1.37 (inactive) | -1.45 (inactive) |
| CAKPMRQQRDAGNASASA [FS-343] | 5.15 (active) | 5.86 (active) | 7.03 (active) |
| CALPVWARPDAGNASASA [HC1303] | -0.876 (inactive) | -0.333 (inactive) | -0.285 (inactive) |
| CAFPNRDQRDAGNASASA [FS-652] | -0.191 (inactive) | -0.415 (inactive) | -0.133 (inactive) |
| CATTFCSGSWAGNASASA [HC1867] | 0.273 (inactive) | 0.134 (inactive) | -0.205 (inactive) |
| CALTTSQTLLAGNASASA [HC1061] | -1.15 (inactive) | 0.0331 (inactive) | 0.232 (inactive) |
| CAIYGACYSIAGNASASA [HC1594] | 0.0718 (inactive) | 0.563 (inactive) | -0.201 (inactive) |
| CARGLLGCIIAGNASASA [HC679] | -0.71 (inactive) | -0.595 (inactive) | -1.08 (inactive) |
| CARLARASRDAGNASASA [FS-1606] | 6.41 (active) | 5.81 (active) | 5.23 (active) |
| CAVHSRASRDAGNASASA [FS-205] | 6.86 (active) | 6.96 (active) | 4.81 (active) |
| CAEVPCHNPSAGNASASA [HC2381] | -0.125 (inactive) | 0.398 (inactive) | -1.22 (inactive) |
| CALPEAGRRSAGNASASA [FS-1462] | -0.222 (inactive) | -0.673 (inactive) | -1.48 (inactive) |
| CASGYRGRRSAGNASASA [FS-1279] | 10.4 (active) | 9.6 (active) | 8.02 (active) |
| CASLARGRRSAGNASASA [FS-295] | 9.48 (active) | 9.53 (active) | 7.6 (active) |
| CAYLNRGRRSAGNASASA [FS-1504] | 8.94 (active) | 11.8 (active) | 8.66 (active) |
| CAIPRRHTRSAGNASASA [FS-1015] | 4.95 (active) | 4.88 (active) | 4.46 (active) |
| CASPERHTRSAGNASASA [FS-1414] | 9.58 (active) | 9.61 (active) | 8.51 (active) |
| CASPARLARRAGNASASA [FS-869] | 0.549 (inactive) | 3.9 (active) | 4.41 (active) |
| CAYYHRHTRSAGNASASA [FS-577] | 0.662 (inactive) | 0.71 (inactive) | 1.07 |
| CALVSRVTRSAGNASASA [FS-363] | 13 (active) | 12.8 (active) | 10.3 (active) |

Source: the supplement of paper PMC3545927
